Laboratory results reported in PubChem BioAssay (NCI).
Compounds without any hit were thinned out: in the full panel of roughly 83,000, 20% have a hit.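 Growth was measured after 48 h exposure to one concentration of compound in 96-well plates. Values under 10 count as active.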 Unmarked numbers belong to inactive results. The source made the active and inactive calls.

Assays:
Experiment in all cases: NCI-60 one-dose screen, 48 h (100 = growth as untreated, 0 = no growth, -100 = all killed)
Conditions in all cases: 10 µM unless noted
NCI-H23 lung = system: NCI-H23 lung
NCI-H226 lung = system: NCI-H226 lung
NCI-H322M lung = system: NCI-H322M lung
HOP-62 NSCLC = system: HOP-62 NSCLC
NCI-H460 lung = system: NCI-H460 lung
HOP-92 NSCLC = system: HOP-92 NSCLC
NCI-H522 lung = system: NCI-H522 lung
A549/ATCC NSCLC = system: A549/ATCC NSCLC
786-0 renal = system: 786-0 renal
COLO 205 colon = system: COLO 205 colon

Compound | growth (NCI-H23 lung) | growth (NCI-H226 lung) [%] | growth (NCI-H322M lung) [%] | growth (HOP-62 NSCLC) | growth (NCI-H460 lung) | growth (HOP-92 NSCLC) [%] | growth (NCI-H522 lung) | growth (A549/ATCC NSCLC) | growth (786-0 renal) | growth (COLO 205 colon)
CCCCN1C(=O)/C(=c2\sc3n(c2=O)C2C(NN=3)N(CC)C(=O)N2CC)c2cccc(C)c21 (stereo not given) | 49.7% | 36.6 | 52.7 | 46.8% | 18.8% | 71.1 | 39.4% | 57.1% | 63.3% | 24.6%
O=C(N/N=C\c1ccc(F)cc1)c1ccc2nc(-c3ccc(Br)cc3)[nH]c2c1 | 0.752% (active) | 32.9 | 68.1 | 25.1% | -64.4% (active) | 53.3 | 81% | -3.93% (active) | -32% (active) | 19.2%
CNC(=O)c1cc(Oc2ccc3c(c2)sc2nc(-c4ccc(N(C)C)cc4)cn23)ccn1 | 35.5% | 36.2 | 48.1 | 45.4% | 8.23% (active) | 37.9 | 3.82% (active) | 23.4% | 31% | 8.9% (active)
CCOC(=O)c1c(NC(=O)c2cccc(C(F)(F)F)c2)sc2c3c(ccc12)OCN(C)C3 | 83.6% | 77.8 | 18 | -87.6% (active) | -75.9% (active) | 15.2 | -15% (active) | -77.7% (active) | -71.9% (active) | -57.6% (active)
Cn1cc(-c2nnc(N)nc2-c2c[nH]c3ccc(Br)cc23)c2cc(Br)ccc21 | 98.3% | 112 | 104 | 106% | 107% | 111 | 85.7% | 104% | 89.5% | 116%
N#Cc1c(-c2cccs2)cc(-c2cnccn2)nc1SCC(=O)N/N=C/c1cccs1 | 56.6% | 68.9 | 73.1 | 38.8% | 20.8% | 30.1 | 73.1% | 19.4% | 16.6% | 53.5%
Cc1ccc(NC(=O)/C=C/c2ccc(OCCCOc3ccc4c(C)cc(=O)oc4c3)cc2)cc1 | 75.1% | 56.8 | 37.8 | 48.5% | 38.8% | 35.7 | 51.9% | 82.9% | 44.3% | 82.2%
Cc1ccc2c(n1)C(=O)C(Cl)=C(Nc1cc(C(F)(F)F)cc(C(F)(F)F)c1)C2=O | 86% | 84.3 | 105 | 118% | 95.9% | 92.4 | 37.4% | 101% | 80.3% | 92.5%
Cn1cc(-c2nnc(N)nc2-c2c[nH]c3ccc(F)cc23)c2cc(Br)ccc21 | 26.4% | 27.4 | 41.8 | 30.9% | 13.8% | 56.5 | -0.551% (active) | 38.6% | 21.5% | 9.15% (active)
O=C1C(SCc2ccccc2)=C(Cl)CN1c1ccc(Cl)cc1 | 80.5% | 99 | 98.2 | 109% | 106% | 104 | -59.6% (active) | 101% | 103% | 119%
O=C(COc1ccc(/C=C2\C(=O)Nc3ccc(Cl)cc32)cc1)Nc1ccc(Cl)cc1 | 59.7% | 74 | 74.3 | 63.2% | 23.7% | 93.5 | 45.3% | 57% | 68.3% | 90.5%
CC1=C(SCC(=O)OCCCCCC(C)C)C(=O)c2ccccc2C1=O | 89% | 93.8 | 100 | 106% | 102% | 85 | 68.4% | 105% | 99.9% | 125%
CCc1cccc2c3c(sc12)C(c1ccc(F)cc1)C(C#N)=C(/N=C/c1ccc(Cl)cc1)O3 (stereo not given) | 32.4% | 44.6 | 52.9 | 36.4% | 14.6% | 66.6 | -43.4% (active) | 31.1% | 34.2% | -33.6% (active)
O=C(CSc1nc2ccccc2c(=O)n1-c1ccccc1)N/N=C/c1ccc(Oc2ccc(Cl)cc2)cc1 | 39.1% | 72.1 | 84.5 | 59.1% | 32.1% | 66.7 | 49.6% | 41.7% | 53.2% | 49.2%
CC(C)(C)c1cc(NC(=O)Nc2ccc(-c3cn4c5c(sc4n3)CCc3c[nH]cc3-5)cc2)no1 | 13.9% | 33.9 | 47.6 | -28.1% (active) | 4.38% (active) | 23.5 | 32.4% | 28.7% | -29.4% (active) | -17.2% (active)
